Shown are actives, neighbours in structure and some others; about 1.6% of the full set was active somewhere.
KCNQ2 block: blocks the rat KCNQ2 potassium channel. O88943. 310,000 tested, 1.1% active. AID 2156. B-score at 10 µM. CHO-K1 KCNQ2, FluxOR thallium flux, 20 min; hits give low values;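 active = fluorescence ratio B-score at most minus 3 library SDs, with starting brightness B-score within 2 library SDs, cut at about -5.5 in these data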
KCNQ2 pot: potentiators of rat KCNQ2 potassium channel; O88943; 310,000 tested, 0.54% active; B-score at 10 µM; CHO-K1 KCNQ2, FluxOR thallium flux fluorescence; hits give high values; AID 2239;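 active = fluorescence ratio B-score at least 3 SD of library B-scores, with initial fluorescence B-score within 3 of them, cut at about 5.3 in these data; same plate scores as AID 2156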;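 note: B-score of peak minus minimum over baseline fluorescence ratio after K+ and Tl+ stimulus; positive B-score means potentiation of KCNQ2 with more thallium influx and brighter signal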
Kir21 conf inh: confirmation of mouse Kir2.1 potassium channel inhibitors; Tl flux remaining, % of negative control (hits give low values), % at 10 µM; 2,300 tested, 41% active; shares compounds with KCNQ2 pot; Kir2.1-expressing cells, FluxOR thallium flux fluorescence; hits give low values; AID 2032;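 active = Primary-screen hit whose thallium flux fell at least 3 control SD below untreated wells in both duplicates, with normal baseline fluorescence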;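 note: 0% = blank wells without stimulus and 100% = stimulated no-compound controls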
HEK293 ctr: alters thallium flux in parental HEK293 cells, Kir2.1 counter-screen; 2,300 tested, 19% active; shares compounds with KCNQ2 pot; AID 2105; FluxOR thallium flux fluorescence; 0% = unstimulated blank wells; FluxOR signal as % of negative control (100 = no effect), % at 10 µM;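 active = dye signal at least 3 control SD above or below untreated wells in both duplicates, raw fluorescence within 3, either direction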;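 note: percent is based on the flux ratio of peak minus minimum fluorescence over baseline F0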
CHO-K1 Tl ctr: parental CHO-K1 activity in KCNQ2 potentiator counter-screen; shares compounds with KCNQ2 pot; parental CHO-K1 cells, FluxOR thallium flux fluorescence; zero = vehicle mean+3SD, 100% = vehicle-minus-blank window; activity increase over 3SD of controls, % at 10 µM; 1,200 tested, 43% active; AID 2282;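 active = signal rise of at least 3 SD above the untreated control mean, in both duplicate wells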;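 note: counter screen of KCNQ2 potentiator hits so any rise reflects channel-independent effects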
KCNQ1 sel pot: tests whether KCNQ2 potentiators also act on human KCNQ1; shares compounds with KCNQ2 pot; CHO KCNQ1 stable, FluxOR thallium flux fluorescence; beyond 3SD, as % of vehicle-control signal; activation over 3SD threshold, % at 10 µM; 1,200 tested, 28% active;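 active = fluorescence ratio rise of at least 3 SD of vehicle wells above their mean, in both replicate wells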;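 note: 0% = vehicle mean plus 3 SD and 100% = vehicle minus unstimulated blank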
Target sequence (P51787 whole entry, looked up): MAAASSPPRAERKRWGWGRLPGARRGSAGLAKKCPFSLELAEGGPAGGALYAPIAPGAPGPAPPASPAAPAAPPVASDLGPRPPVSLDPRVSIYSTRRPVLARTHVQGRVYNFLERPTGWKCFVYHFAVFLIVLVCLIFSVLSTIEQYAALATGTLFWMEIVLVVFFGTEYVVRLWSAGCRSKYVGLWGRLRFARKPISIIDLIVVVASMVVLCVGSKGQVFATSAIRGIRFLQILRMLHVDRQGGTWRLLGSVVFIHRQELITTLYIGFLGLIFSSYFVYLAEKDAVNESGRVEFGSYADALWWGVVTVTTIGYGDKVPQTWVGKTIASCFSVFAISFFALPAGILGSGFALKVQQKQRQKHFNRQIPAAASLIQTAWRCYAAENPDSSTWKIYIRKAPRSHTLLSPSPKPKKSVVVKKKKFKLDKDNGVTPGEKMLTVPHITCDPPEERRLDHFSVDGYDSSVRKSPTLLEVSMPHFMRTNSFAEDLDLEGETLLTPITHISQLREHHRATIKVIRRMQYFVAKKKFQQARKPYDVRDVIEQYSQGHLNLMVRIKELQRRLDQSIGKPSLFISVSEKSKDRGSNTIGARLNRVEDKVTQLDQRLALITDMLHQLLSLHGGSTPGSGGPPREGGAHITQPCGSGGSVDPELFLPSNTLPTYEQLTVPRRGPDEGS
KCNQ2 pot conf: rat KCNQ2 channel potentiator confirmation; shares compounds with KCNQ2 pot; CHO-KCNQ2 cells, FluxOR thallium flux fluorescence; potentiation, less the hit threshold, % at 10 µM; 1,200 tested, 68% active; AID 2287;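 active = fluorescence ratio rising 3 SD or more over the vehicle control mean in both replicates, plus primary screen hit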;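 note: peak minus minimum thallium fluorescence divided by baseline after K/Tl stimulus; 0% = vehicle mean plus 3 SD and 100% = vehicle minus unstimulated blank difference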
Kir21 spec: mouse Kir2.1 off-target activity of KCNQ2 potentiators | shares compounds with KCNQ2 pot | HEK293 Kir2.1, FluxOR thallium flux fluorescence | activity over 3SD threshold, % at 10 µM | 1,200 tested, 2% active;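 active = fluorescence ratio rise of at least 3 SD above the vehicle-control mean, seen in both replicates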;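 note: 0% = vehicle mean plus 3 SD and 100% = vehicle minus no-stimulus blank window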
KCNQ2 W236L pot: rat KCNQ2 W236L mutant potentiation by KCNQ2 potentiators | CHO KCNQ2-W236L, automated patch clamp current | AID 2558 | 940 tested, 10% active | current increase over 3SD of negative controls (%), hits give high values, % at 25 µM | shares compounds with KCNQ2 pot;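 active = current increase at least 3 SD of the untreated controls above them in both duplicate recordings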
Starred values were filed as active, the others as inactive.

Screening O=C(CCCN1CCC2(CC1)C(=O)NCN2c1ccccc1)c1ccc(F)cc1 returned KCNQ2 block inactive, KCNQ2 pot 6*, Kir21 conf inh inactive, HEK293 ctr inactive, CHO-K1 Tl ctr 5.3*, KCNQ1 sel pot 64*, KCNQ2 pot conf 17*, Kir21 spec -40 and KCNQ2 W236L pot inactive.
For c1ccc(CNc2c3c(nc4ccccc24)CCC3)cc1 the results were KCNQ2 block inactive, KCNQ2 pot 0.24, Kir21 conf inh inactive and HEK293 ctr inactive.
Screening CN1CCN(c2cn[nH]c(=O)c2Cl)CC1 returned KCNQ2 block inactive.
`CCn1nc(/C=C/c2ccccc2)nc2c(=O)n(C)c(=O)nc1-2` gave KCNQ2 block inactive, KCNQ2 pot 7.9*, Kir21 conf inh inactive, HEK293 ctr inactive, CHO-K1 Tl ctr 5.3*, KCNQ1 sel pot -4, KCNQ2 pot conf 3.5*, Kir21 spec -22 and KCNQ2 W236L pot inactive.
For CCCCCSc1cc(OC)c(CCN)cc1OC the results were KCNQ2 block inactive, Kir21 conf inh 46%* and HEK293 ctr inactive.
For Cc1ccc(C)c(NP(=O)(Oc2ccccc2)Oc2ccccc2)c1 the results were KCNQ2 block inactive and KCNQ2 pot 0.73.
`COc1ccc(-n2c(/C=C/c3ccc(O)c(OC)c3)nc3ccccc3c2=O)cc1` gave KCNQ2 block inactive.
Screening COc1ccc(Br)cc1CNCCc1ccc2c(c1)OCO2 returned KCNQ2 block inactive.
Screening Oc1ccc(C(=C(Cl)Cl)c2ccc(O)cc2)cc1 returned KCNQ2 block inactive, KCNQ2 pot 11*, Kir21 conf inh 38%*, HEK293 ctr inactive, CHO-K1 Tl ctr 47*, KCNQ1 sel pot -7, KCNQ2 pot conf 0.8*, Kir21 spec -100 and KCNQ2 W236L pot inactive.
For Cc1nc2ccccc2c(=O)n1-c1cc([N+](=O)[O-])cc([N+](=O)[O-])c1 the results were KCNQ2 block inactive and KCNQ2 pot 0.08.
COc1ccc(N=C2SCCCN2C)cc1 was read as KCNQ2 block inactive and KCNQ2 pot 0.85.
Screening CC(=O)NNC(=O)CN1C(=O)CN=C(c2ccccc2)c2cc(Br)ccc21 returned KCNQ2 block inactive and KCNQ2 pot 1.3.
`CC(C)CNc1c2c(nc3ccccc13)CCC2` gave KCNQ2 block inactive and KCNQ2 pot 3.1.
Screening O=[N+]([O-])c1ccccc1-c1cc(-c2ccccc2)cc(-c2ccccc2)[n+]1Cc1ccccc1Cl returned KCNQ2 block -7.4*, KCNQ2 pot -7.4, Kir21 conf inh 22%* and HEK293 ctr inactive.
Cc1[nH]c2ccc(OC(F)(F)F)cc2c1CCNCc1ccc(Cl)cc1 was read as KCNQ2 block -7.7*, KCNQ2 pot -7.7, Kir21 conf inh 16%* and HEK293 ctr inactive.
Screening CC(=O)OC1N=C(c2ccccc2Cl)c2cc(Br)ccc2NC1=O (stereo not drawn) returned KCNQ2 block inactive and KCNQ2 pot 0.52.
For CCN(CC)CCN/N=C(\C)c1c(O)[nH]c(=O)[nH]c1=O the results were KCNQ2 block inactive and KCNQ2 pot 0.24.
For CCCC1(CCC)C(=O)NC(=Nc2ccccc2)NC1=O the results were KCNQ2 block inactive and KCNQ2 pot 1.3.
Screening Cc1c2cnn(CC(=O)N3CCC4(CC3)OCCO4)c(=O)c2c(C)n1Cc1ccc(F)cc1 returned KCNQ2 block inactive and KCNQ2 pot 2.2.
`CCOc1cc(C2NCc3ccccc3-n3cccc32)ccc1O` (stereo not drawn) gave KCNQ2 block inactive.
Screening CC(=O)OC(C)(C)/C=C/C(=O)C(C)(O)C1[C@H](O)C[C@@]2(C)C3CC=C4C(CC[C@@H](O)C4(C)C)[C@]3(CO)C(=O)C[C@]12C (stereo partly drawn) returned KCNQ2 block inactive, KCNQ2 pot 7.1*, Kir21 conf inh inactive, HEK293 ctr inactive, CHO-K1 Tl ctr -10, KCNQ1 sel pot -22, KCNQ2 pot conf 9.0*, Kir21 spec -38 and KCNQ2 W236L pot inactive.
`N=C1SCC(=O)N1Cc1ccccc1` gave KCNQ2 block inactive and KCNQ2 pot 1.3.
For N#CCCn1cc(C(=O)Nc2ccc(F)cc2)c(-c2ccc([N+](=O)[O-])cc2)n1 the results were KCNQ2 block inactive and KCNQ2 pot 0.28.
For O=C1NC(=O)N(c2ccc(Cl)cc2)C(=O)/C1=C/c1coc2ccc(O)cc2c1=O the results were KCNQ2 block inactive.
For CC(NCc1ccc(Cl)c(Cl)c1)C(O)c1ccccc1 (stereo not drawn) the results were KCNQ2 block inactive.
`O=C(CCc1nnc2ccc(NCc3ccc(F)cc3)nn12)N1CCC2(CC1)OCCO2` gave KCNQ2 block inactive and KCNQ2 pot 0.99.
COc1cccc(CNCCc2ccccc2)c1OC was read as KCNQ2 block inactive and KCNQ2 pot 1.7.
Screening Cc1ccc2c(c1)N(N=O)CCC2 returned KCNQ2 block inactive.
`O=[N+]([O-])c1ccc2nc(N3CCNCC3)ccc2c1` gave KCNQ2 block inactive.
For NC(=O)c1cc(N2CC2)c([N+](=O)[O-])cc1[N+](=O)[O-] the results were KCNQ2 block inactive and KCNQ2 pot 0.48.
O=C(Cn1ncc2c3ccccc3n(Cc3ccccc3F)c2c1=O)N1CCC2(CC1)OCCO2 was read as KCNQ2 block inactive and KCNQ2 pot 16*.
`O=C([O-])c1ccc(-[n+]2c(-c3ccccc3)cc(-c3ccccc3)cc2-c2ccccc2)cc1` gave KCNQ2 block inactive.
Screening Cc1ccc2cc(CNCCc3ccccc3C)c(=O)[nH]c2c1 returned KCNQ2 block inactive and KCNQ2 pot 1.1.
For CCOc1ccc(Cl)cc1CNCCc1ccc(F)cc1 the results were KCNQ2 block inactive, Kir21 conf inh 24%* and HEK293 ctr inactive.
COc1ccc(OP(=O)(Nc2ccccc2)Nc2ccccc2)cc1 was read as KCNQ2 block inactive.
For COc1ccc(C(=O)O/N=C(/C(N)=O)P(=O)(OC(C)C)OC(C)C)cc1 the results were KCNQ2 block inactive, KCNQ2 pot 6.4*, Kir21 conf inh inactive, HEK293 ctr inactive, CHO-K1 Tl ctr -7, KCNQ1 sel pot 4.2*, KCNQ2 pot conf 27*, Kir21 spec -51 and KCNQ2 W236L pot inactive.

Source: PubChem BioAssay (Johns Hopkins Ion Channel Center)
